# Results: PubChem BioAssay (NCATS)
# Inconclusive results are not listed. Where a call stands in place of a potency, no number is given. Active and inactive are the calls of the source. The call rests on the fitted dose curve; in most records, active means well fitted inhibition curve with a large enough effect; inconclusive means small, poorly fitted or top-dose-only effect; inactive means flat fitted curve, though single readings scatter.
# System: CP191
# Assay: qHTS profiling for inhibitors of Plasmodium falciparum proliferation (AID 504749); further: nearly all actives have a fitted effect of over 60% in size
# Conditions: P. falciparum in erythrocytes, SYBR Green DNA, 72 h; series mostly up to 28.7 µM
# How it was run: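 Infected RBCs, 0.3% parasitemia/2.5% Hct final; cpd 72 h, 37 C, 5% CO2; lysis buffer with saponin/triton/SYBR Green I, o/n RT dark; FI 485/535; norm. to artemisinin (0.29 uM) and DMSO.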
# Potency means the concentration at half of the fitted maximal effect.
row,Structure (SMILES),Potency
1,Cn1nnc2c(C(N)=O)ncn2c1=O,inactive
2,CC(C)OC(=O)C(C(=O)OC(C)C)=C1SC=CS1,inactive
3,CC1=NN(c2ccccc2)C(=O)C1,inactive
4,COC(=O)Nc1nc2ccc(Sc3ccccc3)cc2[nH]1,inactive
5,CCc1c2c(nc3ccc(OC(=O)N4CCC(N5CCCCC5)CC4)cc13)-c1cc3c(c(=O)n1C2)COC(=O)[C@]3(O)CC,inactive
6,Cc1noc(NS(=O)(=O)c2ccc(N)cc2)c1C,inactive
7,CN1CCN(c2c(F)cc3c(=O)c(C(=O)O)cn4c3c2OCN4C)CC1,inactive
8,S=P(N1CC1)(N1CC1)N1CC1,inactive
9,CC[C@H](NC(C)C)[C@H](O)c1ccc(O)c2[nH]c(=O)ccc12,inactive
10,CC[C@H](C)C(=O)O[C@H]1C[C@@H](C)C=C2C=C[C@H](C)[C@H](CC[C@@H]3C[C@@H](O)CC(=O)O3)[C@H]21,inactive
11,CC(C)(Sc1cc(C(C)(C)C)c(O)c(C(C)(C)C)c1)Sc1cc(C(C)(C)C)c(O)c(C(C)(C)C)c1,inactive
12,Cc1ncc([N+](=O)[O-])n1CCO,inactive
13,CCCc1cc(C(N)=S)ccn1,inactive
14,CCCN[C@H]1CCc2nc(N)sc2C1,inactive
15,COC(=O)Nc1nc2ccc(C(=O)c3ccccc3)cc2[nH]1,inactive
16,CC(C)(C#N)c1cc(Cn2cncn2)cc(C(C)(C)C#N)c1,inactive
17,COc1c(N2CCNC(C)C2)c(F)cc2c(=O)c(C(=O)O)cn(C3CC3)c12 (centres undefined),inactive
18,O=C(O)c1cc(=O)[nH]c(=O)[nH]1,inactive
19,CNS(=O)(=O)Cc1ccc2[nH]cc(CCN(C)C)c2c1,inactive
20,CCOc1cc(N)c(Cl)cc1C(=O)NCC1CN(Cc2ccc(F)cc2)CCO1 (centres undefined),3980 nM (active)
21,CCC(C)(C)c1ccc(CC(C)CN2C[C@@H](C)O[C@@H](C)C2)cc1 (some centres undefined),inactive
22,CN(C)c1ccc(C(=C2C=CC(=[N+](C)C)C=C2)c2ccc(N(C)C)cc2)cc1,178 nM (active)
23,COc1ccc(C(=O)CC(=O)c2ccc(C(C)(C)C)cc2)cc1,inactive
24,CCc1cc(C(N)=S)ccn1,inactive
25,NC(=O)N1c2ccccc2CC(=O)c2ccccc21,inactive
26,Cc1nnc(NS(=O)(=O)c2ccc(N)cc2)s1,inactive
27,CCN(C)C(=O)Oc1cccc([C@H](C)N(C)C)c1,inactive
28,CNC1CCCN(c2c(F)cc3c(=O)c(C(=O)O)cn(C4CC4)c3c2OC)C1 (centres undefined),inactive
29,COc1cc(NCc2ccc3nc(N)nc(N)c3c2C)cc(OC)c1OC,251 nM (active)
